Screens (PubChem BioAssay)
In the library only some 9.4% were active in any assay of this set; here they are far more common.
Rab9 promoter act – activates the Rab9 promoter. 2.8% of 320,000 active. Huh7 Rab9 promoter-luciferase reporter, luminescence, 24 h. Potency, µM (series often up to 9.22 µM), most hits filed as activators; also: nearly all actives have a fitted effect of over 60% in size
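Luciferase signal after 10 min detection reagent at ambient indicates Rab9 promoter upregulation; stably transfected Huh7 cells were treated 24 h with compound in DMSO at 37 °C, 5% CO2.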
FLuc counter – firefly luciferase modulation, counter-screen for miR-21 project. Potency, µM (series often up to 57.5 µM), most hits filed as inhibitors. P08659. AID 588342. 6.9% of 360,000 active. purified FLuc, Km substrates, luminescence inhibition; also: nearly all actives have a fitted effect of over 55% in size
Target sequence (P08659 whole entry, looked up): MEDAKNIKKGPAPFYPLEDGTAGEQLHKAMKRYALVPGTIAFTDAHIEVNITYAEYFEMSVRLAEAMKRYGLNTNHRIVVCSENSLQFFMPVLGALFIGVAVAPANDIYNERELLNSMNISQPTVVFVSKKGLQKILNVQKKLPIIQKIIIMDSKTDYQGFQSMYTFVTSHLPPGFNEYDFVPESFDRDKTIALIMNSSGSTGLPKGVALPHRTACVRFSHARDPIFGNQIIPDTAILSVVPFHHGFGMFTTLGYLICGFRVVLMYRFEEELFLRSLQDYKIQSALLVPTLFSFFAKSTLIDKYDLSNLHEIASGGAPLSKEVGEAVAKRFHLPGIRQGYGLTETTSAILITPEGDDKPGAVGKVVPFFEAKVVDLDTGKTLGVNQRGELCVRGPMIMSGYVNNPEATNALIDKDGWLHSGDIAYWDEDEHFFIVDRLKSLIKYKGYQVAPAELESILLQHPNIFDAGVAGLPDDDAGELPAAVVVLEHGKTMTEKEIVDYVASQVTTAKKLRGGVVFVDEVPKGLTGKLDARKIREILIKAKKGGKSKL
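Biochemical qHTS of compounds, final roughly 60 µM downward over six points, against 10 nM purified firefly luciferase using Km concentrations of substrates (10 uM D-luciferin, 10 uM ATP) in Tris acetate pH 7.5 buffer; luminescence output.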
ELG1 genotoxic – genotoxicity induction in ELG1-luciferase HEK293T cells; HEK293T ELG1-luciferase reporter, luminescence, 16 h; Potency, µM (series often up to 46 µM), usual class: activators; 1.3% of 330,000 active; AID 504466; also: nearly all actives have a fitted effect of over 60% in size
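Step 1: seed 2,000 HEK293T ELG1-luciferase cells per well. Step 2: add compound or DMSO, incubate 16 hr at 37 °C. Step 3: ONE-Glo, 30 min at room temperature, read luminescence.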
SMN2 splice enh – increases expression of the SMN2 splice variant; HEK293 SMN2-luciferase splicing reporter, luminescence, 30-36 h; Potency, µM (doses to about 46.1 µM), hits mostly activators; 2.8% of 210,000 active; AID 1458; also: nearly all actives have a fitted effect of over 55% in size
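qHTS luciferase splicing reporter: luminescence rises when SMN2 exon 7 is included in transfected HEK293 cells. Compound exposure lasted 30-36 h at 37C, with 4.5 mM final sodium butyrate as control, followed by a ONE-Glo read.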
NPC1 promoter act – activators of NPC1 promoter; Huh7 NPC1 promoter luciferase reporter, 24 h; Potency, µM (highest dose often 9.22 µM), most hits filed as activators; 2.4% of 320,000 active; also: nearly all actives have a fitted effect of over 60% in size
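Huh7 cells stably carrying NPC1 promoter–luciferase, plated in Opti-MEM with 10% FBS for 2 h, were exposed to compound in DMSO for 24 h at 37 °C; luciferase reagent was added for 10 min and luminescence read.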
ELG1 repair inh – blocks ELG1-dependent DNA repair in HEK293T cells. HEK293T ELG1-luciferase reporter, luminescence, 16 h; DNA damage induced by 5-fluorouridine. Potency, µM (titrated, usually from 46.1 µM), most hits filed as inhibitors. 2.3% of 330,000 active. AID 504467; also: nearly all actives have a fitted effect of over 55% in size
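Cells (2,000 per well) received 5-fluorouridine plus test compound or DMSO and were incubated 16 hr at 37 °C, 5% CO2. Luciferase activity was read by luminescence 30 min after ONE-Glo addition; signal suppression marked inhibition of damage-induced ELG1 function.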
Hits are given with their value; . = inactive; ? = inconclusive; / = no result shown; [ ] = dose if it differs, or a comment. Calls follow the shape of the dose curve; as a rule, active = well fitted curve in the direction sought with a large enough effect; inconclusive = small, poorly fitted or top-dose-only effect, or another doubt; inactive = no such curve, though single readings can be large; an effect the other way counts as inactive or inconclusive.

SMILES	Rab9 promoter act	FLuc counter	ELG1 genotoxic	SMN2 splice enh	NPC1 promoter act	ELG1 repair inh
Cc1ccc(C(=O)CSc2nc3cc(S(=O)(=O)N4CCOCC4)ccc3o2)cc1	.	.	.	.	.	.
CCC(C(=O)NCCc1ccccc1)n1nc(C)c2sc3ccccc3c2c1=O (configuration not stated)	/	19µM	/	/	/	/
CCOC(=O)C(N)CSC1CC(=O)N(c2ccc(C(=O)OC)cc2)C1=O (configuration not stated)	.	.	.	.	.	.
Cc1ccc(-c2cc(C(=O)O)c3cc(Br)ccc3n2)o1	.	11µM	.	.	.	.
COc1cc(Cl)ccc1OCc1cc(C(=O)NCCCN2CCCC2=O)no1	.	21µM	.	/	.	.
O=C(c1cnn2c1NC(=C1CC1)C=C2C(F)F)N(C1CCCCC1)C1CCCCC1	/	.	/	/	/	/
N#Cc1ccccc1COC(=O)c1ccc2c(c1)OCCO2	.	13µM	.	/	.	?
O=C1C=CC2(OCCCO2)C(Br)=C1CO	/	/	/	.	/	/
CCCCc1nn2c(=O)cc(COC(=O)c3ccccc3NC(=O)c3cccs3)nc2s1	/	.	/	/	/	/
Cc1cccc(-c2noc(-c3cc(C(C)C)[nH]n3)n2)c1	/	4.8µM	/	/	/	/
O=C(CSc1nnc(NC(=O)c2ccco2)s1)Nc1ccccc1Cl	.	?	.	/	.	.
O=C(c1ccc(C(F)(F)F)cc1)N1CCC(c2noc(-c3ccc(S(=O)(=O)N4CCCC4)cc3)n2)CC1	/	.	/	.	/	/
Cc1ccc(C)c(Cn2c(=O)n(C(C)C)c(=O)c3oc4ccccc4c32)c1	/	.	/	/	/	/
CCOC(=O)c1c(C)c(C(=O)Nc2ccc3c(c2)OCCO3)c(C)n1C	.	?	.	?	.	?
O=S(=O)(c1ccc(-c2cc(C(F)(F)F)on2)s1)N1CCN(c2ccc(F)cc2)CC1	/	.	/	/	/	/
Cc1ccc(C)c(-c2nnc(NC(=O)c3ccco3)o2)c1	.	15µM	.	/	.	.
COc1cc(NC(=O)c2cc3c(=O)n(Cc4ccco4)ccc3nc2C)cc(OC)c1OC	/	.	/	/	/	/
O=C1S/C(=C\C=C\c2ccco2)C(=O)N1c1ccc(O)cc1	?	15µM	?	.	.	?
CS(=O)(=O)Nc1ccc(C(=O)Nc2ccc3c(c2)OCCO3)cc1	?	19µM	?	?	?	?
CCOc1ccc(N=C(NN)c2ccc3ccccc3n2)cc1	?	11µM	?	.	.	?
Clc1cccc(Cl)c1C1=NOC(c2nnc(-c3ccccc3)o2)C1 (configuration not stated)	?	19µM	.	/	.	?
COCC1CCN(Cc2cn[nH]c2-c2cc(OC)c(OC)c(OC)c2)CC1	.	?	.	/	.	?
O=C(NC1CCCc2ccccc21)c1ccc2c(c1)sc1nc(-c3ccccc3)cn12 (configuration not stated)	/	.	/	/	/	/
CSc1nc2ccc(NC(=O)c3ccccn3)cc2s1	0.398µM	0.426µM	0.092µM	/	0.447µM	?
Cc1nnc(SCCC(=O)Nc2nc(-c3ccccc3)ns2)s1	/	.	/	.	/	/
SMILES	Rab9 promoter act	FLuc counter	ELG1 genotoxic	SMN2 splice enh	NPC1 promoter act	ELG1 repair inh
CCN(CC)S(=O)(=O)c1nnc(NC(=O)COc2ccc(Cl)cc2)s1	/	2.39µM	/	/	/	/
O=C(CN1CCN(C(=O)c2ccc(-c3nc4ccccc4s3)o2)CC1)Nc1ccccc1Cl	.	?	.	/	.	?
COc1ccc(-c2cc(=O)c3cc(OC)ccc3[nH]2)cc1	1.4µM	3.4µM	9.2µM	2.5µM	3.5µM	?
O=C(Oc1ccc2ccccc2c1Cl)N1CCCCCC1	0.562µM	1.07µM	?	12.6µM	1.12µM	?
Cc1ccc(SCc2nc3ccccc3n2CC(=O)Nc2ccccc2)cc1	.	15µM	.	.	.	.
Cc1ccc(CNC(=O)CN(c2ccc(Cl)cc2Cl)S(=O)(=O)c2ccccc2)cc1	/	.	/	.	/	/
C=CCNC(=S)NNC(=O)COc1ccc2cc(Br)ccc2c1	3.2µM	.	?	11µM	?	?
Cc1ccc(NC(=O)c2ccc(CSc3nnc(C)s3)cc2)cc1	1.6µM	1.5µM	.	?	1.1µM	?
Cc1nc(NCCO)c2nc(-c3ccccc3)n(CCCN(C)C)c2n1	/	/	/	.	/	/
N#Cc1ccc(/C=C/C(=O)c2ccco2)cc1	.	?	.	.	.	?
COc1ccc(/C=C2/C(=O)N(c3cccc(F)c3)N=C2C)c(OC)c1	.	?	.	/	.	.
NC(=O)c1ccc(-c2nnc(Nc3ccc(S(N)(=O)=O)cc3)c3ccccc23)cc1	.	.	.	/	.	.
COc1ccc(NC(=O)CSc2ccccn2)cc1	?	?	.	?	.	?
Cn1nccc1C(=O)OCC(=O)Nc1cccc(Cl)c1	.	.	.	/	.	.
Cc1ccc(NC(=O)CN(C)C(=O)c2cccc(S(=O)(=O)NCc3ccco3)c2)cc1	.	.	.	/	.	.
BrC(/C=N/Nc1nc(N2CCOCC2)nc(N2CCOCC2)n1)=C/c1ccccc1	.	.	.	.	.	12µM
Cc1c(NS(=O)(=O)c2cccs2)cccc1-c1nc2cccnc2s1	.	19µM	.	/	.	?
O=C(NCCc1cccs1)c1ccc(Cl)cc1	0.32µM	1.2µM	?	/	0.35µM	?
COc1cccc(N2CC(NC(=O)CCCc3ccccc3)CC2=O)c1 (configuration not stated)	/	.	/	/	/	/
COc1cccc(NC(=O)CSc2nc3c(oc4ccccc43)c(=O)n2Cc2ccco2)c1	/	.	/	.	/	/
Cc1ccc(C(=O)c2cn(Cc3cccc(C)c3)c3nc(C)ccc3c2=O)cc1	/	.	/	.	/	/
COc1ccc(OC)c(NC(=O)c2cc3c(n(-c4ccc(Cl)cc4)c2=O)CC(C)(C)CC3=O)c1	/	.	/	.	/	/
O=C(CCCCCN1C(=O)c2ccccc2C1=O)Nc1ccc2c(c1)OCCO2	.	?	.	.	.	.
O=C(CSc1nc2ccccc2o1)Nc1nc(-c2ccccc2)cs1	.	21µM	?	?	.	?
CC(C)(C)c1ccc(C(=O)N/N=C/c2cccc(Cl)c2)cc1	?	4.8µM	.	.	?	?
CCCc1n(CC)c2ccccc2[n+]1CC(O)COC1CCCCC1 (configuration not stated)	.	.	.	.	.	3.3µM
O=C(Nc1ccccc1C(F)(F)F)c1cc2ccccn2n1	/	1.9µM	/	/	/	/
CCOC(=O)C1(Cc2cccc(OC)c2)CCN(Cc2cnc(C)s2)CC1	.	.	.	/	.	.
Cc1nnc(NC2=NCCC2)o1	.	.	.	?	.	.
O=C(NNS(=O)(=O)c1ccccc1)c1cc2cc3ccccc3nc2s1	.	?	.	.	.	?
